Screening data (PubChem)
GPR151 activ – activators of human GPR151, primary screen, cell-based, PathHunter beta-arrestin, luminescence. PathHunter beta-arrestin GPR151 cells. G-protein coupled receptor 151 (Homo sapiens), Q8TDV0. 650,000 compounds, 1% hits. activation, % at 11.2 µM. AID 1508602, 2020; in the data active means activation above about 4.9%;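 further: 0% = median of compound wells and 100% = cells with positive control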
TEAD-YAP inh – TEAD-YAP interaction inhibition, primary screen, TEAD-YAP interaction inhibitor project, luminescence, HEK-TIYL cells. AID 1259422, 2018. inhibition, % at 9.12 µM. TEAD-Gal4/YAP UAS-luciferase luminescence. 640,000 compounds, 1.4% hits; in the data active means inhibition above about 32%;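 further: 0% = median of test compound wells and 100% = reference inhibitor wells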
MITF inh – MITF inhibitors, primary screen, biochemical, AlphaScreen, human | Microphthalmia-associated transcription factor (Homo sapiens), O75030 | AlphaScreen MITF homodimerization, bead proximity signal | inhibition, % at 2.6 µM | 650,000 compounds, 0.91% hits; in the data active means inhibition above about 50%;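 further: 0% = vehicle wells with protein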
FBW7 act – FBW7 E3 ligase activators, primary screen, biochemical, AlphaScreen, human. F-box/WD repeat-containing protein 7 (Homo sapiens), Q969H0. AlphaScreen FBW7–phospho-cyclin E peptide binding, activator screen. normalized activity (activation), % at 26.1 µM. 650,000 compounds, 0.13% hits. AID 1259310, 2017; in the data active means normalized activity above about 1.9%;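 further: purified mutant Fbw7 with reduced substrate affinity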
GPR151 confirm – GPR151 activators, triplicate retest, confirmation, cell-based, PathHunter beta-arrestin, luminescence; shares compounds with GPR151 activ; GPR151 PathHunter beta-arrestin cells, 90 min; % of EA-reagent control over plate median; activation, % at 11.2 µM; 6,700 tested, under 10 active;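 active means mean percent activation across replicates above the confirmation screen cutoff of 4.91%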
GPR119 counter – GPR119 activators in beta-arrestin cells, counter-screen for GPR151 activator project, cell-based, PathHunter beta-arrestin, luminescence, triplicate; shares compounds with GPR151 activ; 90 min; 0 = compound-well median, 100 = enzyme-acceptor control; activation, % at 11.2 µM; 6,700 compounds, 0.3% hits; AID 1508611, 2020;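 active means mean percent activation in the counterscreen above 29.09%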;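 further: counterscreen on off-target GPR119 to flag nonselective hits from the GPR151 activator screen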
Target sequence (Q8TDV5 whole entry, looked up): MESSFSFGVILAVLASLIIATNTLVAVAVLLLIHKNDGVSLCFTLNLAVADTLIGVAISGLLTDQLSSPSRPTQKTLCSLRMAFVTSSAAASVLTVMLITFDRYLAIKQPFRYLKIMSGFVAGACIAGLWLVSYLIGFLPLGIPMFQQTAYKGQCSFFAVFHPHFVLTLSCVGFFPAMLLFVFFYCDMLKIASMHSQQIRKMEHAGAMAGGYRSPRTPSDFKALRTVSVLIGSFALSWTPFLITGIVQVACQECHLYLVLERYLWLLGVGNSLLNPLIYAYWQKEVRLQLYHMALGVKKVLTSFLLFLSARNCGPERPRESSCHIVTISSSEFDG
* marks the source's active call; other numbers are inactive results; ! = a repeat was not active. Shown are actives, neighbours in structure and some others; about 3.5% of the full set was active somewhere.

How did O=C1N[C@@H](Cc2cnc[nH]2)C(=O)N2CCN(C(=O)c3ccc(F)cc3)C[C@H]12 do in these assays?
GPR151 activ: 6.0*; TEAD-YAP inh: -3; MITF inh: -20; FBW7 act: 0; GPR151 confirm: 1; GPR119 counter: 12

How did COc1ccc(C2CC(=O)C3=C(C2)NC(C)=C(C(=O)OCCOc2ccccc2)C3c2ccc(O)c(OC)c2)cc1 (stereo not drawn) do in these assays?
GPR151 activ: 2; TEAD-YAP inh: 10; MITF inh: 16; FBW7 act: 0

Results for O=C(Nc1nnc(S(=O)(=O)N2CCCCC2)s1)C12CC3CC(CC(C3)C1)C2 ?
GPR151 activ: 5.5*; TEAD-YAP inh: -5; MITF inh: 10; FBW7 act: 0; GPR151 confirm: 0; GPR119 counter: -16

How did Fc1ccc2c(c1)nc(NC1CCCCC1)c1nccn12 do in these assays?
GPR151 activ: 5.1*; TEAD-YAP inh: 2; MITF inh: 0; FBW7 act: 0; GPR151 confirm: -1; GPR119 counter: -2

Results for Cn1cc(CNC(=O)CC2C(=O)NCCN2Cc2cccc3ccccc23)cn1 (stereo not drawn) ?
GPR151 activ: -1; TEAD-YAP inh: -2; MITF inh: -6; FBW7 act: 0

What do the screens show for `O=C(N/N=C/c1ccc(Oc2ccc([N+](=O)[O-])cn2)cc1)c1cccc([N+](=O)[O-])c1`?
GPR151 activ: 5.0*; TEAD-YAP inh: 9; MITF inh: 2; FBW7 act: 0; GPR151 confirm: 0; GPR119 counter: -1

Results for Cc1cc(C)c(S(=O)(=O)N(C)CC(=O)NC2CC2)c(C)c1 ?
GPR151 activ: 2; TEAD-YAP inh: -5; MITF inh: 5; FBW7 act: 0

What do the screens show for `CCCCCCOc1ccc(C(=O)OCC(=O)c2ccccc2)cc1`?
GPR151 activ: -1; TEAD-YAP inh: 9; MITF inh: -4; FBW7 act: 0

How did CC1=C(NCc2ccccc2)CCC1=O do in these assays?
GPR151 activ: 6.0*; TEAD-YAP inh: 7; MITF inh: 12; FBW7 act: 0; GPR151 confirm: -1; GPR119 counter: -4

What do the screens show for `COc1ccc(N(CC(=O)Nc2cccc(Cl)c2C)S(C)(=O)=O)cc1OC`?
GPR151 activ: 0; TEAD-YAP inh: -7; MITF inh: 15; FBW7 act: 0

How did CCCNS(=O)(=O)c1ccc(OCC)c2ncccc12 do in these assays?
GPR151 activ: -1; TEAD-YAP inh: 0; MITF inh: 8; FBW7 act: 0

What do the screens show for `CCCOc1ccc([N+](=O)[O-])cc1C=C1C(=O)NC(=S)NC1=O`?
GPR151 activ: 5.1*; TEAD-YAP inh: 6; MITF inh: 0; FBW7 act: 0; GPR151 confirm: 0; GPR119 counter: -3

What do the screens show for `CC(=C\C(=O)O)/C(=C/c1cccnc1)C(=O)O`?
GPR151 activ: 0; TEAD-YAP inh: 0; MITF inh: 17; FBW7 act: 0

How did COc1cc(/C=C(/C(=O)OCC(N)=O)c2ccc(-c3ccccc3)cc2)cc(OC)c1OC do in these assays?
GPR151 activ: 5.1*; TEAD-YAP inh: 1; MITF inh: 7; FBW7 act: 0; GPR151 confirm: 0; GPR119 counter: -7

What do the screens show for `CCOC(=O)C1=C(C)N=c2s/c(=C\c3ccc(OC)cc3)c(=O)n2C1c1ccccc1OC` (stereo not drawn)?
GPR151 activ: 0; TEAD-YAP inh: -5; MITF inh: 3; FBW7 act: 0

What do the screens show for `COc1ccccc1NC(=O)CSc1nnc(CNC(=O)c2ccc(C)cc2)n1C`?
GPR151 activ: 1; TEAD-YAP inh: 9; MITF inh: -16; FBW7 act: 0

How did Fc1cccc2sc(Nc3nc(-c4ccccn4)cs3)nc12 do in these assays?
GPR151 activ: 7.6*; TEAD-YAP inh: 50*; MITF inh: 19; FBW7 act: -1; GPR151 confirm: 0; GPR119 counter: 0

How did CCCNC(=O)C1CC(c2ccc(OC)c(OC)c2)=NO1 (stereo not drawn) do in these assays?
GPR151 activ: 3; TEAD-YAP inh: -17; MITF inh: 1; FBW7 act: 0

Results for CCOC(=O)c1ccc(N/C=C/C(=O)C(F)(F)F)cc1 ?
GPR151 activ: 0; TEAD-YAP inh: -5; MITF inh: -8; FBW7 act: 0

What do the screens show for `C[C@]1(Cn2ccnn2)[C@H](C(=O)O)N2C(=O)C[C@H]2S1(=O)=O`?
GPR151 activ: 10*!; TEAD-YAP inh: -2; MITF inh: 8; FBW7 act: 0; GPR151 confirm: 1; GPR119 counter: 7

How did Cc1ccc(N2CC(C(=O)N3CCCCCC3)CC2=O)cc1 (stereo not drawn) do in these assays?
GPR151 activ: 4.9*; TEAD-YAP inh: -10; MITF inh: -1; FBW7 act: 0; GPR151 confirm: 0; GPR119 counter: -8

How did CCOC(=O)N1CCN(c2c(NCc3ccc(Cl)cc3)c(=O)c2=O)CC1 do in these assays?
GPR151 activ: 4.9*; TEAD-YAP inh: 53*; MITF inh: 2; FBW7 act: 0; GPR151 confirm: 0; GPR119 counter: -8

What do the screens show for `COc1ccc2oc(-c3csc(NC(=O)c4ccccc4SC)n3)cc2c1`?
GPR151 activ: -1; TEAD-YAP inh: -19; MITF inh: 30; FBW7 act: 0

What do the screens show for `CN(C1CCCCC1)S(=O)(=O)c1ccc(NC(=O)c2ccc(F)cc2)cc1`?
GPR151 activ: 5; TEAD-YAP inh: 4; MITF inh: 8; FBW7 act: 0

Results for COc1cc(N)c(Cl)cc1C(=O)OCCOc1ccc(Br)cc1 ?
GPR151 activ: 20*; TEAD-YAP inh: 4; MITF inh: 7; FBW7 act: 0; GPR151 confirm: -1; GPR119 counter: 0

What do the screens show for `CCCN1C(=O)c2ccc(C(=O)Nc3ccc(O)cc3C)cc2C1=O`?
GPR151 activ: -2; TEAD-YAP inh: 6; MITF inh: 4; FBW7 act: 0

How did Cc1cc(C(=O)N2CCC(Oc3ccc(C(=O)NCCc4ccccc4)cc3)CC2)no1 do in these assays?
GPR151 activ: 0; TEAD-YAP inh: 9; MITF inh: 2; FBW7 act: 0
